This passage reports outcome, Potency and max response results from PubChem BioAssay (Tox21).

The nature of assay [1]: qHTS RealTime-Glo MT Cell Viability Assay in HepG2 cells - 40 hour (AID 1224870). Also: nearly all actives have a fitted effect of over 50% in size. The essentials: (§1)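 HepG2 cells mixed with RealTime-Glo MT reagents (NanoLuc plus cell-permeant prosubstrate) were seeded at 600 cells/well, incubated 5 h at 37 C/5% CO2, then pinned with compounds in DMSO; nonlytic luminescence tracked viability during 40 h treatment.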
For orientation: In qHTS, concentration-response curves come from the screen itself.

A short description of assay [2]: A CellTox Green Cytotoxicity Assay to monitor cytotoxicity in HEK293 cells - 40 hour (AID 1224871). Also: nearly all actives have a fitted effect of over 45% in size. The essentials:
(§2)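 Fluorescence intensity, read at 0, 8, 16, 24, 32 and 40 h of compound treatment, reflected dye binding to DNA of dead HEK293 cells; compounds (23 nL, DMSO) were added 5 h after plating cells with reagent.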

Assay [3] is described as follows: qHTS RealTime-Glo MT Cell Viability Assay in HEK293 cells - 16 hour (AID 1224872). Also: top concentration of the series differs between compounds; nearly all actives have a fitted effect of over 50% in size. In outline:
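Nonlytic real-time viability readout: viable cells convert prosubstrate to NanoLuc substrate, giving luminescence proportional to live cell number. HEK293, 600 cells/well, compound added after 5 h, continuous culture at 37 C.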

The nature of assay [4]: qHTS RealTime-Glo MT Cell Viability Assay in HepG2 cells - 8 hour (AID 1224873). Also: nearly all actives have a fitted effect of over 55% in size. In outline: as §1
Assay [5] is described as follows: qHTS RealTime-Glo MT Cell Viability Assay in HEK293 cells - 40 hour (AID 1224874). Also: nearly all actives have a fitted effect of over 50% in size. Also: potency is read from the fitted curve at half-maximal effect. To be noted: RealTime-Glo luminescence; max response: hits give low values. In outline: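 Viable HEK293 cells reduce a cell-permeant prosubstrate; the product diffuses out and is consumed by NanoLuc in the medium to give light. Compounds went in after a 5 h incubation and plates were read over the treatment course.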

Assay [6] in a line: A CellTox Green Cytotoxicity Assay to monitor cytotoxicity in HEK293 cells - 24 hour (AID 1224875). Also: series mostly up to about 77 µM; nearly all actives have a fitted effect of over 45% in size. The essentials:
as §2

Assay [7] in a line: A CellTox Green Cytotoxicity Assay to monitor cytotoxicity in HepG2 cells - 16 hour (AID 1224876). Also: nearly all actives have a fitted effect of over 45% in size. The essentials:
(§3)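 Using 1536-well format, dye-containing HepG2 suspension was seeded, allowed 5 h at 37 C/5% CO2, dosed by pintool with compounds, positive and negative controls, and imaged for fluorescence across 40 h.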

A short description of assay [8]: qHTS RealTime-Glo MT Cell Viability Assay in HepG2 cells - 32 hour (AID 1224877). Also: nearly all actives have a fitted effect of over 55% in size. In outline:
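Luminescence read-out: viable HepG2 cells reduce a prosubstrate to a NanoLuc substrate, giving a signal proportional to live cell number. Reads taken at 0, 8, 16, 24, 32 and 40 h of compound exposure at 37 C.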

Assay [9] in a line: A CellTox Green Cytotoxicity Assay to monitor cytotoxicity in HepG2 cells - 24 hour (AID 1224878). Also: nearly all actives have a fitted effect of over 45% in size. In outline: as §3
The nature of assay [10]: A CellTox Green Cytotoxicity Assay to monitor cytotoxicity in HepG2 cells - 40 hour (AID 1224879). Also: nearly all actives have a fitted effect of over 40% in size. In outline: as §3

Results filed as inconclusive are left out. Values without a mark were called inactive. Calls of active or inactive are those of the source. Calls follow the shape of the dose curve; as a rule, active = well fitted curve in the direction sought with a large enough effect in the repeat runs; inconclusive = weak or mixed curves; inactive = no such curve, though single readings can be large; an effect the other way counts as inactive or inconclusive.
% is scaled to controls: 0 for no effect and ±100 for the full control effect.

Regarding `Cc1cccc(OCC(O)CNC(C)(C)C)c1C` (stereo not drawn), the outcome in assay [1], in assay [4], in [6], in assay [7], in assay [8] and in assay [9] was inactive. Further, the Potency result in [2], in [3] and in assay [10] was “inactive” in each case. Moreover, the max response in assay [5] is 0.394%.

Turning to `O=S(=O)(O)c1cc(O)c2ccc(Nc3ccccc3)cc2c1`, the compound was called inactive in [1], in assay [4], in assay [6], in assay [7], in [8] and in [9]. Also, the Potency entry in assay [2], in [3] and in [10] was “inactive” throughout. The max response in [5] is 11.9%.

As to `COc1nccnc1NS(=O)(=O)c1ccc(N)cc1`, the compound was called inactive in assay [1], in [4], in assay [6], in [7], in [8] and in [9]. Further, the Potency result in assay [2], in assay [3] and in assay [10] was “inactive” in each case. For the same compound, in assay [5], the max response was 2.98%.

Take `C[C@@H](Oc1ccc(CNC(=O)c2cccnc2Oc2ccc3c(c2)OCO3)c(F)c1)C(=O)O`: the result in assay [1], in [4], in assay [6], in [7], in assay [8] and in [9] was inactive. Also, the Potency entry in assay [2], in [3] and in assay [10] was “inactive” throughout. Also, the max response in assay [5] was 9.55%.

As to `O=C(c1ccc(O)cc1)c1ccc(O)c(O)c1O`, the compound was called inactive in [1], in assay [4], in assay [6], in [7], in assay [8] and in assay [9]. Further, the Potency entry in assay [2], in assay [3] and in assay [10] was “inactive” each time. In addition, the max response in assay [5] was -10.5%.

In the case of `NNc1nnc(NN)c2ccccc12`, the call in assay [1], in assay [4], in assay [6], in assay [7], in assay [8] and in assay [9] was inactive. The Potency result in assay [2], in assay [3] and in [10] was “inactive” in each case. Besides, the max response in assay [5] was 0.221%.

As for `O=C1c2cccc3c2[C@H](CCC3)CN1[C@@H]1CN2CCC1CC2`, the compound was classed as inactive in [1], in assay [4], in assay [6], in [7], in assay [8] and in [9]. Also, the Potency result in assay [2], in [3] and in [10] was “inactive” each time. Moreover, the Potency in assay [5] was 6.01 µM (active).

For `NC(CO)C(=O)NNCc1ccc(O)c(O)c1O` (stereo not drawn), the compound was classed as inactive in [1], in assay [4], in [6], in [7], in assay [8] and in [9]. The Potency entry in [2], in assay [3] and in assay [10] was “inactive” throughout. Moreover, the max response in [5] was 2.85%.

For the compound `COc1ccc2c(c1)C(=O)N(CCc1ccc(S(=O)(=O)NC(=O)NC3CCCCC3)cc1)C(=O)C2(C)C`, the call in [1], in assay [4], in [6], in assay [7] and in [8] was inactive. Further, the Potency entry in [2], in assay [3] and in assay [10] was “inactive” in each case. Moreover, the max response in [5] was -9.27%.

`O=C(NCC(O)CO)c1c(I)c(C(=O)NCC(O)CO)c(I)c(N(CCO)C(=O)CO)c1I` (stereo not drawn): the compound was classed as inactive in [1], in assay [4], in assay [6], in assay [8] and in assay [9]. Also, the Potency entry in assay [2], in assay [3] and in assay [10] was “inactive” in each case. For the same compound, in [5], the max response was 8.98%.

For `CCCCCOC(=O)CCC`, the call in assay [1], in assay [4], in assay [6], in assay [8] and in [9] was inactive. The Potency result in assay [2], in [3] and in assay [10] was “inactive” each time. Also, the max response in assay [5] was -0.243%.

For the compound `CCOCCOCCOCC`, the compound was classed as inactive in assay [1], in assay [4], in [6], in [8] and in [9]. Moreover, the Potency entry in assay [2], in assay [3] and in [10] was “inactive” throughout. Further, the max response in assay [5] is 4.8%.

On to `CCNC(=O)C1CC(C)CCC1C(C)C` (stereo not drawn), for which the result in assay [1], in assay [4], in assay [6], in assay [7] and in [8] was inactive. Further, the Potency result in assay [2], in assay [3] and in assay [10] was “inactive” in each case. The max response in assay [5] was 2.62%.

Take `CC(C)(C)c1cc(CCC(=O)NN)cc(C(C)(C)C)c1O`: the outcome in assay [1], in [4], in assay [6] and in assay [8] was inactive. Further, the Potency result in assay [2] and in assay [3] was “inactive” in each case. Moreover, the max response in [5] was -14%.

For `CCCCCCN`, the outcome in [1], in assay [4], in assay [6], in assay [7] and in [8] was inactive. In addition, the Potency entry in assay [2], in assay [3] and in assay [10] was “inactive” each time. In addition, in assay [5], the max response is 9.84%.

Turning to `CCOC(=O)CC(=O)c1ccccc1`, the compound was classed as inactive in assay [1], in assay [4], in [6], in [7] and in [8]. Besides, the Potency result in assay [2], in assay [3] and in [10] was “inactive” throughout. In addition, the max response in assay [5] is 10.1%.

For `CCCOC(=O)C(C)O` (stereo not drawn), the compound was called inactive in [1], in assay [4], in assay [6], in assay [7] and in [8]. The Potency result in [2], in [3] and in [10] was “inactive” throughout. In addition, in assay [5], the max response was -7.32%.

Consider `CCCCCCCCOS(=O)(=O)O`, for which the outcome in [1], in [4], in assay [6], in assay [7] and in [8] was inactive. The Potency entry in [2], in assay [3] and in [10] was “inactive” each time. Besides, the max response in [5] was 2.61%.

For the compound `C=C1CC/C=C(\C)CC[C@@H]2[C@@H]1CC2(C)C`, the compound was classed as inactive in [1], in [4], in [6], in assay [8] and in assay [9]. In addition, the Potency result in [2], in [3] and in assay [10] was “inactive” in each case. The max response in assay [5] is 2.22%.

Take `O=C(OCC1(COC(=O)c2cccnc2)CCCC(COC(=O)c2cccnc2)(COC(=O)c2cccnc2)C1O)c1cccnc1`: the result in assay [1], in assay [4], in assay [6], in [8] and in assay [9] was inactive. The Potency entry in [2], in assay [3] and in assay [10] was “inactive” in each case. Also, the max response in [5] is 1.63%.

`CC(=O)c1sc(C)nc1C`: the outcome in assay [1], in assay [4], in [6], in assay [8] and in assay [9] was inactive. In addition, the Potency entry in assay [2], in assay [3] and in assay [10] was “inactive” in each case. Besides, the max response in [5] is -23.3%.

In the case of `CCOCCOC(=O)/C=C/c1ccc(OC)cc1`, the result in assay [1], in assay [4], in assay [6], in [8] and in [9] was inactive. Further, the Potency result in assay [2], in [3] and in [10] was “inactive” in each case. In addition, the max response in [5] is 4.37%.

As for `CCCC/C=C/C=C\C=O`, the compound was called inactive in assay [1], in [4], in [6], in assay [8] and in assay [9]. Moreover, the Potency entry in assay [2], in assay [3] and in assay [10] was “inactive” throughout. For the same compound, the max response in assay [5] was 0.84%.
